Compounds with a hit are over-represented: about 2.9% of the library has one in this group of screens.
DRD3 agonist: qHTS of D3 Dopamine Receptor Agonist: qHTS | D(3) dopamine receptor (Homo sapiens), P35462 | D3R DiscoveRx beta-arrestin cells, luminescence, 90 min | max activation, % | actives 0.58% (n = 410,000) | AID 652048, 2013; in the data active = max activation above about 30%
Target sequence (P35462 whole entry, looked up): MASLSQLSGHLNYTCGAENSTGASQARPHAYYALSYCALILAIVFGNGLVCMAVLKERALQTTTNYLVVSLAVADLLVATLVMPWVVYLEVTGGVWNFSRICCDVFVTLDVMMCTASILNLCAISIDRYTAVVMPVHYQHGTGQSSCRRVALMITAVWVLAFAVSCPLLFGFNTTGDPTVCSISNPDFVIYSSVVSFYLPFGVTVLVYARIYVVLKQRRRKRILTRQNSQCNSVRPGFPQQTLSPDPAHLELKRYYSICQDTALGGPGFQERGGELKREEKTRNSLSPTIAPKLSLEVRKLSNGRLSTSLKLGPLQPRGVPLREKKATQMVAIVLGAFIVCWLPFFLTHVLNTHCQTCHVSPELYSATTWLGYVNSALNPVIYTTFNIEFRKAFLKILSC
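Agonist-mode cell screen: cells plated at 1500/well and incubated overnight at 37 °C, then exposed to library compounds for 90 min at 37 °C. Detection reagent was added for 30–60 min at room temperature, and luminescence was read.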
a7 integrin act: qHTS for Activators of Integrin-Mediated Alleviation for Muscular Dystrophy; alpha7betagal myoblasts, beta-gal FDG fluorescence, 48 h; Potency, µM (doses to about 38.3 µM), most hits filed as activators; actives 0.064% (n = 350,000); AID 624291, 2012; active = well fitted activation curve with a large enough effect; inconclusive = small, poorly fitted or top-dose-only effect; inactive = no such curve, though single readings can be large or run the other way; also: nearly all actives have a fitted effect of over 60% in size
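Alpha7betagal+/- myoblasts (passage 13) were plated 16-24 hr, then exposed to compounds (1:260 dilution of DMSO stock) for 48 hours at 37C. After MPER lysis, β-galactosidase reporter activity was read as FDG fluorescence (ex 480/em 540) after 30 minutes.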
D3 antag: qHTS of D3 Dopamine Receptor Antagonist: qHTS; D3R cells, DiscoveRx beta-arrestin luminescence, antagonist mode; hits give low values; max response, negative = inhibition, %; actives 2.5% (n = 360,000); in the data active = max response below about -50%; inconclusive = no clear call, values can overlap the other calls
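Cells plated overnight at 1500 cells/well, then exposed to library compounds with dopamine controls for 90 minutes at 37 degrees C. DiscoveRx reagent added for 30–60 minutes at room temperature; luminescence read, quantitative HTS format.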
Numbers stand for hits; - = inactive; ? = inconclusive; . = not tested or not shown; ! = repeats disagree.

SMILES	DRD3 agonist	a7 integrin act	D3 antag
O=C(Cn1c(=O)cnc2ccccc21)N1CCN(S(=O)(=O)c2ccc(F)cc2)CC1	-	-	-
COCCN(C(=O)COC(=O)c1ccc(Cl)s1)c1c(N)n(Cc2ccccc2)c(=O)[nH]c1=O	-	-	-
C(=C\c1ccccc1)/CN1CCN(C(c2cccc3ccccc23)c2nnnn2-c2ccc3c(c2)OCCO3)CC1 (centres undefined)	-	.	-72.6
O=C(O)CCN1CCc2ccccc2C1c1ccncc1 (centres undefined)	-	-	-58
COc1ccc(-c2cnc(C(O)c3ccc(CN4CCCCC4)cc3)[nH]2)cc1 (centres undefined)	-	.	?
O=C(CNC(=O)c1cccs1)NCC(=O)OCc1ccc(F)cc1	-	-	-
CC1CCc2onc(C(=O)N3CCN(c4ccc(F)cc4)CC3)c2C1 (centres undefined)	-	.	.
CCCC12CN3CC(C)(CN(C1)C3c1ccc(OCc3ccccc3)cc1)C2=O (centres undefined)	-	.	.
CCN1C(=O)[C@H]2[C@@H](c3ccc(-c4ccccc4)c(OC)c3)N[C@@](Cc3ccccc3)(C(=O)OC)[C@H]2C1=O	-	-	-
CC(=O)NCCNc1nc(NC(C)C)nc2ccsc12	-	.	-
Nc1cc(C(=O)OCC(=O)c2ccc(CC(=O)N3CCOCC3)s2)ccc1Cl	-	-	-
Cc1cccc(C(=O)NCN2CCN(c3ccccc3C#N)CC2)c1	-	.	-76
O=C(CCn1c(=O)oc2ccccc21)NCCCN1CCN(c2ccc(F)cc2)CC1	-	-	-52
Cc1ccc2nc(-c3ccncc3)c(Nc3ccccc3C)n2c1	-	.	.
COc1ccc([N+](=O)[O-])cc1NC(=O)C(C)OC(=O)/C=C/c1ccco1 (centres undefined)	-	-	-
O=C(Cc1ccc(Cl)cc1)N1CCN(c2ccc(F)cc2)CC1	-	-	-
COc1cccc(CNC(=O)Cn2nc([N+](=O)[O-])c(Br)c2C)c1	-	?	?
Cc1ccc(OCC(O)CN2CCN(c3ccc(C)cc3)CC2)cc1 (centres undefined)	-	-	-87.9
COC(=O)C1=C(C(=O)OC)SC2(S1)C(C(=O)OC)=C(C(=O)OC)SC1=C2c2cc(C)cc(C)c2NC1(C)C	-	-	-78
CCOC(=O)CSc1nsc(SCC(=O)OCC)c1C#N	-	-	-
CC(C)C(O)(C#CCN1CCCCCC1)c1ccccc1 (centres undefined)	-	-	-60.0
CC(=O)Nc1c(I)cc(I)c(C(=O)O)c1I	65.8	.	.
COc1ccc(-n2nc(C(=O)Nc3cccc(C)n3)c3c4ccccc4n(C)c3c2=O)cc1Cl	-	.	.
COc1ccc(OC)c(Nc2cc(C)nc3ccccc23)c1	-	-	-
CCS(=O)(=O)N1CCN(C(C)CCc2ccccc2)CC1 (centres undefined)	-	-	-51.4
SMILES	DRD3 agonist	a7 integrin act	D3 antag
CS(=O)(=O)c1ccc2nc(NC(=O)c3ccccc3Br)sc2c1	-	-	-56
CC(=O)c1ccc(NC(=O)CN2CCC(C(=O)c3ccc4c(c3)OCCO4)CC2)cc1	-	-	-
Cc1ccccc1NC(=O)CCN1CCc2ccccc2C1	-	-	-79
Cc1ccccc1S(=O)(=O)Cc1ccc(C(=O)NCCCN2CCN(C)CC2)o1	-	-	-
CS(=O)(=O)c1ccc2nc(NC(=O)c3ccccc3Cl)sc2c1	-	-	-
Nc1ccccc1SCC(=O)N1CCc2ccccc21	-	-	-
O=C(NC1CCN(Cc2cccc([N+](=O)[O-])c2)CC1)c1ccccc1	-	-	-
COc1ccccc1C(=O)NC1CCSc2ccccc21 (centres undefined)	-	-	-
O=C(c1cccc([N+](=O)[O-])c1)N1CCc2ccccc21	-	-	-
O=C(CN1CCN(C(=O)C2CCC2)CC1)Nc1ccc(F)cc1	-	-	-
CCNc1nc(NCC)n2c(SCC(=O)Nc3cc(Cl)ccc3OC)nnc2n1	-	-	-
O=C(c1ccc(N2C(=O)C3C4c5ccccc5C(c5ccccc54)C3C2=O)cc1)N1CCOCC1 (centres undefined)	-	-	-
N#Cc1cc2c(nc1SCc1ccccc1)CCCCC2	-	-	-
CCOc1ccc(NC(=O)CNC(=O)c2ccc(OC)cc2)cc1	-	-	-
COc1ccc(N2CC(C(=O)Nc3cc(C(F)(F)F)ccc3N3CCCC3)CC2=O)c(OC)c1 (centres undefined)	-	-	-
O=C1c2ccccc2[C@@H]2C[C@@H](O)[C@H](Nc3cccc4ccccc34)CCN12	-	-	-56
CCn1c(SCC(=O)N2CCCc3ccccc32)nnc1-c1cccs1	-	-	-68
CCOc1ccc(NS(=O)(=O)c2ccc(C(=O)NCC(c3ccco3)N(C)C)cc2)cc1 (centres undefined)	-	-	-
O=C(Nc1cccc([N+](=O)[O-])c1)C1C2CC/C=C\CCC21 (centres undefined)	-	-	-
COc1cccc2sc3cc(NCc4ccc5c(c4)OCO5)ccc3c(=O)c12	-	-	-
N=c1sccn1CC(=O)N1CCc2ccccc21	-	-	-65
CC(C)Cn1c(=O)c2ccccc2c2ccccc2c1=O	-	-	-
COc1ccc(S(=O)(=O)N2CCCCC2c2cc(C(=O)N3CCOCC3)no2)cc1 (centres undefined)	-	.	-96.4
CN(Cc1ccccc1)S(=O)(=O)c1ccc(C(=O)Nc2nnc(C3CC3)o2)cc1	-	-	-63
CCN(CC)S(=O)(=O)c1cccc(S(=O)(=O)c2cccc(S(=O)(=O)N(CC)CC)c2)c1	36	-	-
SMILES	DRD3 agonist	a7 integrin act	D3 antag
CCCOc1ccc(C(=O)N(Cc2ccc(Cl)cc2)Cc2ccco2)cc1	-	.	.
CCOc1ccc(CCNC(=O)C(CCC(N)=O)NC(=O)OCc2ccccc2)cc1OCC (centres undefined)	-	-	-
CCOc1ccc(NC(=O)C/C(C)=N/NC(=O)Cc2ccc(Cl)cc2)cc1	-	-	-
CCCn1c(N2CCN(C(=O)Nc3ccccc3)CC2)nc2ccccc21	-	-	-
Cc1ccc(OCC(O)CN2CCN(Cc3ccc4c(c3)OCO4)CC2)c(C)c1 (centres undefined)	-	-	-60
Cc1cc(Cl)c2oc(C(=O)N(C)Cc3cc(C)[nH]n3)c(C)c2c1	-	-	-
COc1cc(/C=C2/SC(=S)N(Cc3ccccc3)C2=O)ccc1O	-	-	-61
COC(=O)c1ccccc1NC(=O)CN1CCC(C(=O)c2ccc3c(c2)OCCO3)CC1	40.0	-	-
Oc1c(CN2CCN(c3ccccn3)CC2)cc(Cl)c2cccnc12	-	-	-127.8
Cc1c(C(=O)NC2CCCCC2)sc2ncnc(N3CCN(c4ccccc4)CC3)c12	-	-	-
NC(=O)c1cc(C(N)=O)nc(Cl)n1	-	-	-
CC1CCN(C(=O)N2c3ccccc3Sc3ccccc32)CC1	-	-	-
CC(=C/c1ccccc1)/C=N/Nc1nc(N2CCCCC2)nc(N2CCCCC2)n1	32.3	-	-
